Screens from PubChem BioAssay.
This is a sample that favours compounds with a hit; in the whole collection about 19% have one here.
IL-1B inflam inh = inhibitors of inflammasome signaling (IL-1 beta secretion); activity change, % at 57.5 µM; THP-1 LPS/ATP IL-1B secretion, AlphaLISA, 16 h; active compounds read low; 360,000 tested, 4.7% active; in the data active = activity change below about -50%; inconclusive = mostly about -30% to -49%
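Secreted IL-1B measured by AlphaLISA bead assay after 16 h compound exposure of THP-1 cells; compounds (final up to 57.5 uM) added 1 h before LPS (250 ng/mL) and ATP (1.25 mM) stimulation; lower signal means less secretion.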
DT40 TDP1 CPT = DT40-hTDP1 cell growth loss with CPT. chicken DT40 Tdp1-/-;hTDP1 cells + 20 nM CPT, ATP luminescence, 48 h. 420,000 tested, 12% active. Potency, µM (series often up to 46.2 µM), for the others: top-dose activity change, negative = growth inhibition, most hits filed as inhibitors. AID 686979; also: potency is read from the fitted curve at half-maximal effect; nearly all actives have a fitted effect of over 55% in size
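Chicken DT40 Tdp1-/- cells stably complemented with human TDP1 were seeded at 400 cells/well in medium containing 20 nM camptothecin, exposed to pin-transferred compounds, and grown at 37 °C for at least 48 hr. Viability was read as ATP luminescence.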
DT40 TDP1 no CPT = qHTS for Inhibitors of human tyrosyl-DNA phosphodiesterase 1 (TDP1): qHTS in cells in absence of CPT. AID 686978, 2013. Potency, µM (doses to about 46.2 µM), inactives show at the top dose activity change, negative = growth inhibition, most hits filed as inhibitors. 420,000 tested, 15% active. DT40 Tdp1-/- hTDP1 cells, no CPT, ATP luminescence, 48 h; also: potency is read from the fitted curve at half-maximal effect; nearly all actives have a fitted effect of over 55% in size
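Chicken DT40 Tdp1-/- cells complemented with human TDP1, screened without camptothecin (DMSO vehicle only), 400 cells/well. Compounds pin-transferred, cells incubated at 37 °C for at least 48 hr. Growth read as ATP-dependent luminescence (CellTiter-Glo, 30 min at RT).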
Giardia kill = Giardia lamblia killing. Giardia lamblia trophozoite viability. activity change, % at 7.66 µM, hits read low. 340,000 tested, 0.15% active; in the data active = activity change below about -80%; inconclusive = between about -30% and that limit;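 also: parasites exposed to compound for two days anaerobically before the ATP read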
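Trophozoite viability was measured as ATP-dependent luminescence, read 15-30 min after reagent addition. Before that, parasites at 100 cells/well were exposed to compounds for 48 h, anaerobically, at 37 deg C.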
TDP1 inh = blocks human tyrosyl-DNA phosphodiesterase 1; Q9NUW8; recombinant TDP1, AlphaScreen DNA substrate cleavage; Potency, µM (titrated, usually from 130 µM), for inactives: top-dose activity change, negative = inhibition, most hits filed as inhibitors; 350,000 tested, 0.28% active; also: potency is read from the fitted curve at half-maximal effect; nearly all actives have a fitted effect of over 40% in size
Target sequence (Q9NUW8 whole entry, looked up): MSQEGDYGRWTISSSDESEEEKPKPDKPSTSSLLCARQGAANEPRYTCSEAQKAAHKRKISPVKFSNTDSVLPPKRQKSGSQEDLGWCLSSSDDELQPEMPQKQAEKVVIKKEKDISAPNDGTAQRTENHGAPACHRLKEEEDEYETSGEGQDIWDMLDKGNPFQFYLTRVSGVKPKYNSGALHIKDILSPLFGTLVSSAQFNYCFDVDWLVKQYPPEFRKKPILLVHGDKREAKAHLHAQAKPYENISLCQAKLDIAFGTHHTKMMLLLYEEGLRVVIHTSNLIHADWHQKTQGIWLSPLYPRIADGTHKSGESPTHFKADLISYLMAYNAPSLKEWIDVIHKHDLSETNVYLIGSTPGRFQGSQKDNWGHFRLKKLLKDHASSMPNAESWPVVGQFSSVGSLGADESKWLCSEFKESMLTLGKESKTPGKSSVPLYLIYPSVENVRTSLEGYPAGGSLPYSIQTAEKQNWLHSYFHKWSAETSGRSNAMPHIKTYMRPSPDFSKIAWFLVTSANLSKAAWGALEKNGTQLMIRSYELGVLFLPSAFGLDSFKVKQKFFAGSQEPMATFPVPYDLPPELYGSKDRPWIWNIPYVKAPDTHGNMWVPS
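Signal: AlphaScreen proximity between streptavidin donor and anti-FITC acceptor beads on intact substrate. Reaction: Tdp1 1 nM, substrate 15 nM final, 5 min RT after 15 min compound preincubation.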
ELG1 repair inh = inhibitors of ELG1-dependent DNA repair in HEK293T cells; HEK293T ELG1-luciferase reporter, luminescence, 16 h; DNA damage induced by 5-fluorouridine; 330,000 tested, 2.3% active; AID 504467; Potency, µM (highest dose often 46.1 µM), for the others: at the highest dose activity change, negative = inhibition, most hits filed as inhibitors; also: potency is read from the fitted curve at half-maximal effect; nearly all actives have a fitted effect of over 55% in size
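DMSO vehicle served as the neutral condition. Each well held 2,000 cells given 5-fluorouridine plus compound; after 16 hr at 37 °C/5% CO2, ONE-Glo was added and luciferase measured 30 min later.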
* hit, by the source's call. Unless noted, calls follow the shape of the dose curve; as a rule, active = well fitted curve in the direction sought with a large enough effect; inconclusive = small, poorly fitted or top-dose-only effect, or another doubt; inactive = no such curve, though single readings can be large; an effect the other way counts as inactive or inconclusive. % is scaled to controls: 0 for no effect and ±100 for the full control effect.

COc1ccc(OC)c(CCNc2nc3ccccc3c3nc(-c4cccnc4)nn23)c1 was read as DT40 TDP1 CPT 0.5%, DT40 TDP1 no CPT inconclusive and TDP1 inh 2.9%.
`O=C(NC(c1ccc(Cl)cc1)c1cnccn1)C1CCN(CCCOc2ccccc2)CC1` (centres undefined) gave IL-1B inflam inh -58.4*, DT40 TDP1 CPT 23.1µM* and DT40 TDP1 no CPT 20.6µM*.
`O=C(N/N=C/c1cccnc1)c1cccc(Cl)c1` gave IL-1B inflam inh 0.7, DT40 TDP1 CPT 8.1%, DT40 TDP1 no CPT -12.2%, Giardia kill 5.7 and ELG1 repair inh 0.0%.
COC(=O)c1[nH]c2cccc(OC)c2c1NC(=O)CN1CCN(c2cccc(OC)c2)C(C)C1 (centres undefined) was read as IL-1B inflam inh -0.5, DT40 TDP1 CPT inconclusive, DT40 TDP1 no CPT 14.6µM*, Giardia kill 11.5, TDP1 inh 2.6% and ELG1 repair inh 13µM*.
O=C(CNC(=O)c1ccccc1Br)N/N=C/c1cc(Br)ccc1O was read as IL-1B inflam inh 264.3, DT40 TDP1 CPT 8.2µM*, DT40 TDP1 no CPT 5.8µM*, Giardia kill inconclusive, TDP1 inh 5.3% and ELG1 repair inh inconclusive.
`COCCn1c(C)cc(C2=NNC(=Nc3ccccc3F)SC2)c1C` gave IL-1B inflam inh -15.8, DT40 TDP1 CPT inconclusive, DT40 TDP1 no CPT inconclusive, Giardia kill -12.6, TDP1 inh 7.8% and ELG1 repair inh inconclusive.
Screening COC1(OC)N=C(N)C2(C#N)C(c3ccc(C)cc3)C12C#N (centres undefined) returned IL-1B inflam inh 5.1, DT40 TDP1 CPT -17.7%, DT40 TDP1 no CPT -21.9%, Giardia kill 21.2, TDP1 inh -5.9% and ELG1 repair inh -3.2%.
COc1ccc(C(=O)N2CCC2(C)C(=O)NC(C)C)cc1OC (centres undefined) was read as IL-1B inflam inh 6.9, DT40 TDP1 CPT 10.3% and DT40 TDP1 no CPT -8.5%.
CC(C)(C)N1C(=O)[C@H]2[C@@H](c3ccc(Br)cc3)N3C(=O)N(c4ccccc4)C(=O)[C@@]3(Cc3ccccc3)[C@H]2C1=O was read as IL-1B inflam inh -1.2, DT40 TDP1 CPT inconclusive, DT40 TDP1 no CPT inconclusive, Giardia kill -4.7, TDP1 inh 3.3% and ELG1 repair inh 19.1%.
For COC(=O)c1c(NC(=O)COc2ccc(Cl)cc2)sc2c1CC(C)(C)NC2(C)C the results were IL-1B inflam inh -97.0*, DT40 TDP1 CPT 2.91µM*, DT40 TDP1 no CPT 3.66µM*, Giardia kill 28.0, TDP1 inh -8.2% and ELG1 repair inh 13.8%.
For N#Cc1c(Cl)nsc1NC(=O)c1ccccc1 the results were IL-1B inflam inh inconclusive, DT40 TDP1 CPT 13µM*, DT40 TDP1 no CPT 8.2µM*, Giardia kill 1.6, TDP1 inh -3.8% and ELG1 repair inh 2.91µM*.
For CCN(CC(=O)Nc1ccc(Cl)c(S(=O)(=O)N(C)C)c1)CC(=O)NC(C)C the results were IL-1B inflam inh 21.0, DT40 TDP1 CPT -8.2%, DT40 TDP1 no CPT -26.6%, Giardia kill -9.3, TDP1 inh 2.3% and ELG1 repair inh 1.2%.
CCN(CC)C(=O)C1=C(C)N(Cc2ccc(C(C)(C)C)cc2)C(=O)C(CC(=O)NCCc2ccccn2)C1 (centres undefined) was read as IL-1B inflam inh -6.3, DT40 TDP1 CPT inconclusive and DT40 TDP1 no CPT inconclusive.
`Cc1cc(Nc2ccc(Br)cc2)nc(-c2ccccc2O)n1` gave IL-1B inflam inh -24.2, DT40 TDP1 CPT inconclusive, DT40 TDP1 no CPT -25.2%, Giardia kill 9.7, TDP1 inh -4.1% and ELG1 repair inh 4.7%.
`Cc1cccc(Oc2cc([N+](=O)[O-])cc3c2C(=O)Nc2ccccc2O3)c1` gave IL-1B inflam inh 0.0, DT40 TDP1 CPT inconclusive, DT40 TDP1 no CPT 13µM*, Giardia kill 6.5, TDP1 inh 2.6% and ELG1 repair inh 4.4%.
CCCNC(=O)C(Cc1ccc(Cl)cc1)NC(=O)c1ccc(-c2ccccc2)cc1 (centres undefined) was read as IL-1B inflam inh -6.9, DT40 TDP1 CPT 8.2µM*, DT40 TDP1 no CPT 6.51µM*, Giardia kill 1.5, TDP1 inh 0.3% and ELG1 repair inh inconclusive.
`COc1cccc(OCc2cc(=O)n3c(-c4ccccc4)csc3n2)c1` gave DT40 TDP1 CPT inconclusive, DT40 TDP1 no CPT inconclusive and TDP1 inh 1.3%.
